Holding throughout (experiment): PBM binding z-score (relative to random genomic background probes); higher = stronger binding; sequences stand for … in GC…GCGATTGACAGCGTAGAATGAAGG
In assay [1] the test system is FXR:RXRa (NR concentration 270 nM, RXRa partner concentration 90 nM). The essentials:
(§1)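 Ligand-free nuclear receptor dimers were applied to custom Agilent 4×180K protein-binding microarrays whose double-stranded probes carried direct-repeat seeds, single-nucleotide variants, half-site ablations and random human genomic background sequences in 34-nt variable regions. Incubation lasted 1 h. Binding z-scores were computed against the random background probes from regression-normalized fluorescence.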

For assay [2], the system named is LXRa:RXRa (NR concentration 270 nM, RXRa partner concentration 90 nM). In outline:
as §1

Assay [3] concerns LXRa homodimer (NR concentration 270 nM). In outline: as §1
Assay [4] has as its system LXRb:RXRa (NR concentration 270 nM, RXRa partner concentration 90 nM). The essentials:
as §1

In assay [5] the test system is LXRb homodimer (NR concentration 270 nM). The essentials: as §1
Assay [6] concerns PPARa:RXRa (NR concentration 270 nM, RXRa partner concentration 90 nM). In outline: as §1
For assay [7], the system named is PPARg:RXRa (NR concentration 180 nM, RXRa partner concentration 90 nM). In outline:
as §1

Assay [8] concerns PPARg:RXRa 270nM:90nM, anti-RXR (NR concentration 270 nM, RXRa partner concentration 90 nM). The essentials:
as §1

Assay [9] has as its system PPARg:RXRa 30nM:10nM, anti-RXR (NR concentration 30 nM, RXRa partner concentration 10 nM). In outline: as §1
For assay [10], the system named is PPARg:RXRa 90nM:30nM, anti-RXR (NR concentration 90 nM, RXRa partner concentration 30 nM). In outline:
as §1

The test system of assay [11] is PPARg:RXRa DBDmut IVT, anti-RXR (DBD mutation: RXRa K156A/R161A, NR concentration 270 nM, RXRa partner concentration 90 nM). The essentials:
as §1

For assay [12], the system named is PPARg:RXRa IVT, anti-PPARg (NR concentration 270 nM, RXRa partner concentration 90 nM). The essentials: as §1
Assay [13] deals with PPARg DBDmut:RXRa IVT, anti-PPARg (DBD mutation: PPARg1 K132A/R137A, NR concentration 270 nM, RXRa partner concentration 90 nM). In outline:
as §1

Assay [14] relates to PPARg DBDmut IVT, anti-PPARg (DBD mutation: PPARg1 K132A/R137A, NR concentration 270 nM). The essentials: as §1
Assay [15] has as its system PPARg homodimer (NR concentration 180 nM). In outline:
as §1

In assay [16] the test system is PXR:RXRa (NR concentration 270 nM, RXRa partner concentration 90 nM). The essentials: as §1
The subject of assay [17] is PXR homodimer (NR concentration 270 nM). In outline:
as §1

The test system of assay [18] is RARa:RXR (NR concentration 270 nM, RXRa partner concentration 90 nM). In outline: as §1
For assay [19], the system named is RARa homodimer (NR concentration 270 nM). In outline: as §1
The subject of assay [20] is RARb:RXRa (NR concentration 270 nM, RXRa partner concentration 90 nM). The essentials: as §1

Here are results for seven sequences from the supplement of paper PMC6555819.

On to CAAACTAGGTCAAGAGGTCAAAGTACGCTTCCCG, for which the PBM binding z-score in assay [1] was 7.11; in assay [2], 6.18; in [3], 5.74; in [4], 5.71; in assay [5], 2.26; in assay [6], 6.64. The PBM binding z-score in assay [7] amounted to 10; in [8], 8.3; in assay [9], 7.25; in [10] it was 8.63; in assay [11], 8.34; in assay [12] it was 8.65. The PBM binding z-score turned out to be 3.41 in assay [13]; 3.08 in assay [14]; 4.62 in [15]; 6.26 in assay [16]; 3.22 in assay [17]; 7.37 in assay [18]. In addition, the figures for the PBM binding z-score in assay [19] and in [20] were 3.18 and 5.45, respectively.

Regarding ATCCAAAGGTCGAAGGTGAGTATACCCACCCGAA, the PBM binding z-score in assay [1] is 5.05; in assay [2], 4.12; in assay [3] it was 0.34; in assay [4], 3.2; in assay [5], 0.577; in [6] it was 4.95. The PBM binding z-score in [7] was 5.19; in assay [8] it was 5.37; in assay [9] it was 2.53; in [10], 4.33; in assay [11] it was 0.6; in assay [12] it was 2.51. Further, the PBM binding z-score in [13] was 0.413; in assay [14], 0.999; in assay [15], 2.58; in assay [16], 3.26; in assay [17], 0.0246; in [18], 4.54. Further, the figures for the PBM binding z-score in assay [19] and in assay [20] were 0.353 and 3.97, respectively.

As to CCGACTGGGGCAAGGTTACCGTAACGCACAGCCA, the PBM binding z-score was 0.11 in assay [1]; 0.127 in assay [2]; -0.449 in [3]; 0.456 in assay [4]; -1.12 in assay [5]; 1.87 in [6]. The PBM binding z-score in assay [7] was 2.6; in assay [8], 3.45; in [9], 0.963; in assay [10] it was 2.8; in assay [11] it was 3.53; in [12], 3.71. Also, the PBM binding z-score in [13] is -0.69; in assay [14], -1; in assay [15], -0.362; in assay [16], 0.043; in [17], -0.221; in assay [18] it was 0.745. In addition, the PBM binding z-score in assay [19] was -0.534; in assay [20], 1.69.

On to TAGCCTAGGTCAGATCGGGCCAGGATACGCTATA, for which the PBM binding z-score in [1] is 1.61; in [2], 1.02; in assay [3], -0.706; in assay [4], 0.308; in assay [5], -0.62; in assay [6], 1.68. Also, the PBM binding z-score in assay [7] is 0.718; in assay [8], 0.623; in assay [9], -0.241; in assay [10], -0.042; in assay [11], -0.033; in assay [12] it was 1.22. Further, the PBM binding z-score was -0.531 in assay [13]; -0.442 in assay [14]; -0.135 in assay [15]; 0.771 in [16]; -0.663 in assay [17]; 0.816 in [18]. Further, the PBM binding z-score in assay [19] was -1.26; in assay [20], 3.

As to GCATGTAGGTAATACAAGGTGAAAGTCCGATTGT, the PBM binding z-score in [1] was 0.127; in assay [2] it was 1.13; in [3] it was 0.162; in assay [4], 0.172; in assay [5], -0.45; in assay [6] it was 1.62. Further, the PBM binding z-score in assay [7] is 1.34; in assay [8], 1.52; in assay [9], 0.458; in [10], 0.981; in [11], 4.42; in assay [12], 4.28. Moreover, the PBM binding z-score amounted to 0.0664 in assay [13]; 0.517 in assay [14]; 0.562 in assay [15]; 0.369 in assay [16]; 0.257 in [17]; 1.52 in assay [18]. Besides, the figures for the PBM binding z-score in [19] and in [20] were 0.17 and 0.218, respectively.

For the sequence AGTCAAAGTTCATCTAGGTAATGTAAGATATGCT, the PBM binding z-score in [1] came out at 6.48; in assay [2], 6.26; in assay [3], 5.38; in [4], 4.07; in assay [5], 1.98; in assay [6], 4.95. Also, the PBM binding z-score in [7] came to 6.59; in [8] it was 6.48; in assay [9], 3.67; in assay [10], 5.42; in [11], 1.01; in assay [12], 3.31. Besides, the PBM binding z-score worked out at 1.3 in [13]; 1.47 in assay [14]; 2.6 in assay [15]; 5.28 in assay [16]; 6.34 in assay [17]; 3.72 in assay [18]. Besides, the PBM binding z-score was determined as 1.8 in [19] and 4.94 in assay [20].

For the sequence CTCTAAAGGTCGTGCTCAGGTGAGTATACCAAAC, the PBM binding z-score in [1] is 5.37; in [2] it was 4.54; in assay [3], 0.529; in assay [4], 3.65; in assay [5] it was 0.548; in [6], 5.2. Further, the PBM binding z-score in assay [7] was 3.27; in assay [8], 4.11; in [9], 0.925; in assay [10], 2.64; in assay [11], 1.12; in assay [12], 2.17. The PBM binding z-score was 0.717 in assay [13]; 0.316 in [14]; 1.58 in [15]; 3.09 in [16]; -0.0495 in assay [17]; 4.14 in [18]. The PBM binding z-score was -0.0895 in [19] and 3.93 in assay [20].
